Screening data deposited in PubChem BioAssay by several laboratories.
TLR9-MyD88 inh: inhibitors of TLR9-MyD88 association in cells, primary screen, cell-based, CHO, BLA complementation, fluorescence. hit rate 0.21% among 340,000. inhibition, % at 4.98 µM. AID 504734, 2011. Toll-like receptor 9 (Homo sapiens) + Myeloid differentiation primary response protein …. CCF4 FRET ratio;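 active means inhibition above the mean over all tested compounds plus 3 SD, cut at about 21% in these data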;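 further: 0% = DMSO only wells and 100% = clavulanate BLA inhibitor control wells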
NOD2 RIPK2 PPI: NOD2-RIPK2 binding disruptors in cells, primary screen, fluorescence, CHO cells, BLA complementation; CCF4 ratio; inhibition, % at 4.98 µM; hit rate 0.38% among 360,000; Receptor-interacting serine/threonine-protein kinase 2 (Homo sapiens), O43353; in the data active means inhibition above about 21%;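 further: 0% = vehicle only and 100% = reference blocker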
Target sequence (O43353 whole entry, looked up): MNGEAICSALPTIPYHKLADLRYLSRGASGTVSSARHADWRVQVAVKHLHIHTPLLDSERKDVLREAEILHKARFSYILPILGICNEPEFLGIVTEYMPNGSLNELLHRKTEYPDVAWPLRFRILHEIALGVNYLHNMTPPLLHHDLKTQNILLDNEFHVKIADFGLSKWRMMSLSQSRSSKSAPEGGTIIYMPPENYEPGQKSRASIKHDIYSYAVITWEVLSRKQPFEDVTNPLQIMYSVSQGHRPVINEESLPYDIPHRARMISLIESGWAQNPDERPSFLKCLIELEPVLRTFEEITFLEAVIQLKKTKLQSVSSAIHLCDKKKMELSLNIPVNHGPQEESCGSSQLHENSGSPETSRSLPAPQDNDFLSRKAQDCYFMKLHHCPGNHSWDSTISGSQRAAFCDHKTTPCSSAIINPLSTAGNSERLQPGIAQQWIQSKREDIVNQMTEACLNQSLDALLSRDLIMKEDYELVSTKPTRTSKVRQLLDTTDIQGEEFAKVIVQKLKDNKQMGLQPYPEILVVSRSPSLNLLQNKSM
TLR4 MyD88 comp: inhibitors of TLR4-MyD88 association in cells, primary screen, cell-based, HeLa CL3-4, BLA complementation, FRET ratio | Toll-like receptor 4 (Homo sapiens) + Myeloid differentiation primary response protein … | hit rate 0.18% among 200,000 | HeLa CL3-4 TLR4/MyD88 BLA complementation | inhibition, % at 8.4 µM | AID 861, 2007; in the data active means inhibition above about 25%;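 further: 0% = vehicle and 100% = reference inhibitor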
Myeloid diff MLP: induction of myeloid progenitor differentiation, primary screen, cell-based, flow cytometry, MLPCN library. ER-HoxA9 myeloid progenitors, lysozyme-GFP differentiation. calls only at 10 µM. hit rate 1% among 360,000;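 active means normalized GFP-positive differentiation at or above the plate's own cutoff, the solvent-only control mean plus 3 SD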;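 further: cells exposed to compound for four days before flow analysis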
Myeloid diff: inducers of myeloid progenitor differentiation, confirmation, cell-based, GFP/Mac1 flow cytometry, cherry pick 01; calls only; ER-HoxA9 myeloid progenitors, GFP/Mac1 double-positive flow; hit rate 2% among 2,300; AID 651706, 2012; shares compounds with Myeloid diff MLP;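 active means share of green or green-and-red cells above 9 and 9% in run 1 or 4 and 3% in run 2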
GFP autofluor: compound fluorescence in myeloid differentiation counter-screen; fluorescence response, % (no concentration beside the values); ER-HoxA9 myeloid progenitors, no estrogen, GFP autofluorescence flow cytometry; vehicle wells 0%, positive control 100%; hit rate 7.4% among 2,300; AID 651707; shares compounds with Myeloid diff MLP;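 active means over 5% cells positive for green fluorescent reporter, or over 2% positive for both it and APC stain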;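 further: range taken on the double positive population between DMSO and positive control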
Numbers without * were called inactive; i = inactive; ? = inconclusive; . = not tested or not shown; + = active, no number; ! = not confirmed by another sample. Sampled rows, rich in hits. Any-hit rate of the full collection: about 1.5%.

SMILES | TLR9-MyD88 inh | NOD2 RIPK2 PPI | TLR4 MyD88 comp | Myeloid diff MLP | Myeloid diff | GFP autofluor
Cc1nc(C(F)(F)F)ccc1C(=O)N1CCC1(C)C(=O)NS(=O)(=O)c1ccc2ccccc2c1 (stereo not given) | . | -9 | . | i | . | .
CCOC(=O)c1sc2nc3c(SCCC#N)cc(C(=O)c4cc(F)ccc4O)cn3c(=O)c2c1C | 2 | -4 | -9 | + | i | 0
COc1ccc(-c2csc(C(O)c3ccc(F)c(F)c3)n2)cn1 (stereo not given) | . | -7 | . | + | i | 1
CO[C@H](C(=O)N(C)C[C@@H]1OCc2ccccc2-c2c(n(C)c3ccccc23)C(=O)N([C@H](C)CO)C[C@@H]1C)c1ccccc1 | -30 | -5 | . | i | . | .
Cc1cc(Cl)ccc1OCC(=O)Nc1cccc(S(=O)(=O)NC2=NCCCCC2)c1 | -14 | 5 | . | + | i | 1
CC(OC(=O)c1ccc(NC(=O)CC#N)cc1)C(=O)NC(c1ccccc1)c1ccccc1 (stereo not given) | -7 | -6 | . | i | i | 1
Cc1ccc(Nc2c(-c3ccco3)nc3ccccn23)cc1 | -4 | -3 | 1 | i | . | .
Cn1nc(-c2ccc(C(=O)Nc3ccc(F)cc3)cc2)c2ccccc2c1=O | . | 0 | -5 | i | . | .
CS(=O)(=O)N1CCN(c2ccc(C(=O)NC34CC5CC(CC(C5)C3)C4)cc2[N+](=O)[O-])CC1 | 6 | 7 | -3 | i | . | .
COc1ccccc1C1(CCNC(C)c2cccs2)CCOC(C(C)C)C1 (stereo not given) | . | 1 | . | i | . | .
Cc1cc(C)c(S(=O)(=O)NC2CC(C)(C)NC(C)(C)C2)cc1C | 1 | -2 | . | + | i | 0
CCCNC(=O)COC(=O)c1ccccc1OCc1ccc(Cl)cc1 | 0 | 2 | -8 | + | i | 0
CN(c1cc2c(c3c1ccn3C)C1CCC2O1)C1CCCCC1 (stereo not given) | . | -5 | . | i | . | .
Cc1nn(-c2ccccc2)c(N2CCCC2)c1/C=N/NC(=O)c1cc2ccccc2cc1O | 4 | 1 | 3 | i | . | .
COC(=O)[C@@]12C[C@@H](CC(=O)N3CCN(C(=O)c4ccco4)CC3)C(=O)N(Cc3cccc4ccccc34)C1=CCC(C)(C)C2 | . | 6 | . | i | . | .
Cc1ccc(S(=O)(=O)N/N=C\C=C\c2ccccc2)cc1 | -6 | -7 | -6 | . | i | 0
CC(=O)Oc1ccc(Cn2cnc3cc4ccccc4cc32)cc1 | 4 | 4 | 8 | i | i | 0
COc1ccc(S(=O)(=O)Nc2cccc(-c3ccc4nncn4n3)c2)cc1 | 2 | 4 | . | i | i | 0
CCNC(=O)C1(C)CCCN(C(=O)c2ccc3c(c2)C(C)(C)CCC3(C)C)C1 (stereo not given) | . | 5 | . | i | . | .
CC(=O)Nc1sc(C)c(C)c1C(=O)OCC(=O)Nc1ccc(S(N)(=O)=O)cc1 | -6 | -7 | . | + | i | 0
Cc1ccc(NC2=CC(=O)C(=O)c3ccccc32)c(C)c1 | -6 | -13 | . | + | i | 3.1*
N#CC(C#N)=C1C=C2C=C(N3CCCCCC3)CCC2CC1 (stereo not given) | -1 | 6 | -2 | i | . | .
COc1ccccc1C1(CCNS(=O)(=O)c2ccc(C)cc2)CCOC(C(C)C)C1 (stereo not given) | 5 | -15 | 3 | + | i | 0
CN(C)CCN(C(=O)c1cccc(Cl)c1)c1nc2c(Cl)cccc2s1 | 1 | 2 | 10 | i | . | .
CNc1cncc(-c2cnn(CC(C)C)c2)n1 | . | -7 | . | i | . | .
SMILES | TLR9-MyD88 inh | NOD2 RIPK2 PPI | TLR4 MyD88 comp | Myeloid diff MLP | Myeloid diff | GFP autofluor
O=C1CCC(c2ccc3ccccc3c2)O1 (stereo not given) | -7 | -1 | . | i | i | 2
OC(c1cccnc1)c1nc(/C=C/c2ccc(C(F)(F)F)cc2)cs1 (stereo not given) | . | -12 | . | i | . | .
CC(=O)C1=C(C)NC(SCC(=O)c2ccccc2)=C(C#N)C1c1ccco1 (stereo not given) | . | . | -23 | . | . | .
CSc1nc(Oc2ccc3ccccc3c2)c2sccc2n1 | -16 | -2 | -7 | + | i | 0
COc1cc(-c2cnc3c(NC=O)cc(-c4ccc(S(C)(=O)=O)cc4)cn23)cc(OC)c1OC | . | -2 | . | + | i | 0
COc1ccc(OC)c(C=NNC(=O)c2ccccc2NS(=O)(=O)c2cccs2)c1 | -2 | 2 | . | + | i | 2
COc1ccc(Cc2nnc(NC(=O)C3CCCO3)s2)cc1 (stereo not given) | 12 | -1 | 12 | i | . | .
O=C(O)c1ccc(NC2=C(Cl)C(=O)c3ccccc3C2=O)cc1 | 4 | -9 | . | i | . | .
CC(=O)N1C[C@H]2CON(C)[C@H]2C[C@H]1c1cccc(-c2ccc(C#N)cc2)c1 | 3 | -33 | . | i | . | .
COc1ccc(N2CCN(C(=O)C(=O)c3cc(OC)c4ccccc4c3)CC2)cc1 | . | 6 | . | i | . | .
CC(C)n1nnnc1C1c2ccccc2C(=O)N1Cc1ccccc1 (stereo not given) | . | -5 | . | ? | . | .
CC(=O)c1cc2c(cc1NC(=O)CN1CCOCC1)OCO2 | 4 | -7 | 2 | + | i | 0
Cn1nnnc1Sc1ccc([N+](=O)[O-])cc1Cl | 6 | -1 | -20 | i | i | 0
COc1ccc(Cn2c(=N)c(C(=O)NCC3CCCO3)cc3c(=O)n4ccccc4nc32)cc1 (stereo not given) | -6 | -5 | . | i | i | 0
Cc1onc(-c2c(Cl)cccc2Cl)c1NC(=O)NNc1ccccc1 | -4 | 8 | . | + | i | 0
Cn1cc(Br)cc2nc(C(F)(F)F)nc1-2 | 1 | -5 | 1 | + | i | 0
COc1cccc(-c2ccc(NC(=O)C3CCCN(Cc4cnn(C)c4C)C3)cc2)c1 (stereo not given) | -4 | 0 | . | ? | . | .
Cc1cc(C)nc(/N=C(\NC(=O)C(C)(C)C)Nc2ccccc2)n1 | -3 | -5 | . | i | . | .
O=C(CN1C(=O)c2cccnc2Oc2ccc(Cl)cc21)Nc1ccccc1F | 6 | -7 | . | + | i | 0
CC1(C(=O)NS(=O)(=O)c2ccc(Cl)s2)CCN1C(=O)C1CCCCC1 (stereo not given) | . | -9 | . | i | . | .
